The results in this text go back to the supplement of paper PMC4466140.

Sequences and labels used below:
B1: unnamed (peptide)
chain: VLRFLGFPLPIFEKG

The first test concerns the target ScPex13. Description: SPOT peptide array binding signal intensity (averaged, normalized) (arbitrary units (background-subtracted, floor 0; scale differs between SH3 domains)); higher = stronger binding of the SH3 domain to the peptide. The method in brief:
(§1)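 Spot intensities were captured after detection with anti-GST antibody, an HRP-linked anti-mouse secondary and luminol, and quantified with Genespotter. The probes were GST-fused SH3 domains from four yeast species, produced in E. coli BL21(DE3), purified on glutathione Sepharose and incubated at 10 μg/ml overnight at 4°C on cellulose-bound synthetic 15-mer peptides with cysteines replaced by serines. Binding signal is the normalized, background-subtracted spot intensity averaged over replicates, and its arbitrary units differ between domains.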
Consider B1, for which the “SPOT peptide array binding signal intensity” value is no more than 0.

For the next test, the target named is ScRvs167. Described as above. The method in brief: as §1
As for B1, the “SPOT peptide array binding signal intensity” value is no more than 0.

The next test addresses ScSho1. Described as above. The method in brief: as §1
As for B1, the “SPOT peptide array binding signal intensity” value amounted to 662.

For another test, the target named is ScSla1-D1-D2. Described as above. In outline:
as §1
In the case of B1, the “SPOT peptide array binding signal intensity” value was 3.

The target of another test is ScSla1-D3. Described as above. The method in brief:
as §1
On to B1, for which the “SPOT peptide array binding signal intensity” value was no more than 0.

Another test concerns the target SpAbp1-D1. Described as above. The method in brief: as §1
On to B1, for which the “SPOT peptide array binding signal intensity” value came out at 1.

For the next test, the target named is SpBbc1. The test is described as above. In outline: as §1
Regarding B1, the “SPOT peptide array binding signal intensity” value was no more than 0.

The target in another test is SpBzz1-D1. Described as above. In outline: as §1
As for B1, the “SPOT peptide array binding signal intensity” value was found to be 3.5.

A further test addresses SpBzz1-D2. The test is described as above. In outline: as §1
For B1, the “SPOT peptide array binding signal intensity” value was found to be 1.

In the next test the target is SpCyk3. The description is as above. The method in brief:
as §1
Consider B1, for which the “SPOT peptide array binding signal intensity” value was found to be 3.

Another test deals with SpHof1. Described as above. The method in brief: as §1
With B1, the “SPOT peptide array binding signal intensity” value turned out to be 13.8.

Another test deals with SpHof1-2. The test is described as above. The method in brief:
as §1
With B1, the “SPOT peptide array binding signal intensity” value was found to be 5.5.

Another test deals with SpHof1-3. The test is described as above. The method in brief:
as §1
Take B1: the “SPOT peptide array binding signal intensity” value worked out at 486.

In a further test the target is SpHse1. The description is as above. In outline: as §1
As for B1, the “SPOT peptide array binding signal intensity” value came to 1290.

The target in a further test is SpLsb1. The description is as above. The method in brief:
as §1
Regarding B1, the “SPOT peptide array binding signal intensity” value was no more than 0.

The target of a further test is SpLsb4. The test is described as above. In outline:
as §1
Consider B1, for which the “SPOT peptide array binding signal intensity” value is no more than 0.

The target in a further test is SpMyo1. Described as above. The method in brief: as §1
With B1, the “SPOT peptide array binding signal intensity” value is no more than 0.

In a further test the target is SpNbp2. The test is described as above. The method in brief: as §1
For B1, the “SPOT peptide array binding signal intensity” value came to 37.5.

The target of a further test is SpPex13. The description is as above. In outline:
as §1
For B1, the “SPOT peptide array binding signal intensity” value is 5.

The next test concerns the target SpRvs167. Described as above. The method in brief: as §1
Consider B1, for which the “SPOT peptide array binding signal intensity” value was no more than 0.

In the next test the target is SpSla1-D1-D2. The test is described as above. In outline: as §1
As to B1, the “SPOT peptide array binding signal intensity” value is 3.

The next test concerns the target SpSla1-D3. The test is described as above. The method in brief: as §1
Turning to B1, the “SPOT peptide array binding signal intensity” value was 1.
